Reference: PubChem BioAssay (NCI)
The panel holds about 83,000 compounds, 20% with a hit somewhere; the sample as a whole holds those more often.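 Single-concentration screen, 48 h exposure, 96-well plates. Endpoint: percent growth. Below 10 = active.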 Unmarked numbers belong to inactive results. Active and inactive are the calls of the source.

Tested on: HL-60(TB) leukemia
Experiment: NCI-60 one-dose screen, 48 h (100 = growth as untreated, 0 = no growth, -100 = all killed)
Conditions: 10 µM unless noted

Row | SMILES | growth
1 | O=S(=O)(NCCCNc1nccc(-n2cnc3ccccc32)n1)c1ccc(C(F)(F)F)cc1 | 101%
2 | CC1(C)CC[C@]2(C(=O)O)CC[C@]3(C)C(=CCC4[C@@]5(C)C[C@@H](O)[C@@H]6OC(c7ccccc7O)OC[C@@]6(C)C5CC[C@]43C)C2C1 (stereo not given in full) | 38%
3 | COc1ccc(-c2c3c(cn2Cc2cccc(OC)c2)-c2oncc2CCC3)cc1 | 100%
4 | COc1ccccc1/C=C/C(=O)c1nnn(-c2ccc(F)cc2)c1C | 31.9%
5 | COc1cc(C2N=C(NNc3ccccc3)NC(C)=C2C(C)=O)ccc1O (stereo not given) | 92.3%
6 | CCNC(=O)Oc1ccc(/C(=C(/C)c2ccc(Cl)cc2)c2ccc(OCCN(C)C)cc2)cc1 | 52.7%
7 | Cc1cccc(NC(c2cc3cccc4ccc5cccc2c5c43)c2nnnn2C(C)(C)C)c1C (stereo not given) | 91.9%
8 | O=C1Nc2ccccc2/C1=C/c1ccc(COCC2CO2)n1-c1ccc(O)cc1 (stereo not given) | 103%
9 | Oc1ccc(-c2nnc(SCc3ccc(O)c4ncccc34)n2-c2ccccc2)cc1 | 1.26% (active)
10 | COc1ccccc1-n1cc(C#N)c(N)c1C(=O)c1ccc(Br)cc1 | 35.8%
11 | CN1CCN(c2ccc(Nc3nc(NCCNS(=O)(=O)c4ccc5ccccc5c4)c4sccc4n3)cc2)CC1 | -29.5% (active)
12 | CC(=O)C1=C(C)NC(NNc2ccccc2)=NC1c1ccc([N+](=O)[O-])cc1 (stereo not given) | 88.3%
13 | O=S(=O)(Nc1ccc(-c2nc(-c3cccc(O)c3)c(-c3ccnc(Br)c3)[nH]2)cc1)c1ccccc1 | -9.12% (active)
14 | C[C@H](CCC(=O)NCc1ccc(C(=O)Nc2ccccc2N)cc1)[C@H]1CC[C@H]2[C@@H]3[C@@H](O)C[C@@H]4C[C@H](O)CC[C@]4(C)[C@H]3CC[C@]12C | 0.73% (active)
15 | Cc1cccc(/C=C/C(=O)Nc2ncc(Cc3cccc(C)c3)s2)c1 | 0.463% (active)
16 | Clc1ccc(CSc2nnc(-c3ccc(Cl)cc3)n2-c2ccccc2)cc1 | 90.9%
17 | CCN1C(=S)N(c2ccccc2)C2NC(=O)N(/N=C/C=C/c3ccccc3OC)C21 (stereo not given) | 64.2%
18 | COc1ccc(S(=O)(=O)NCCCNc2nccc(-n3cnc4ccccc43)n2)cc1 | 110%
19 | O=S(=O)(NCCCNc1nccc(-c2[nH]c(-c3ccccc3)nc2-c2ccc(Cl)c(O)c2)n1)c1cccc(F)c1 | 35.6%
20 | Nc1nc(N)c2c(n1)NC(c1ccc(Cl)cc1)CC(c1ccc(Nc3nc(NCCO)nc(N4CCOCC4)n3)cc1)=N2 (stereo not given) | 27%
21 | Nc1nc(=O)n([C@H]2C[C@H](O)[C@@H](CO)O2)cc1C=O | 94.1%
22 | CNC(=O)c1cc(N2CCc3cc(NC(=O)Nc4ccc(N5CCOCC5)c(C(F)(F)F)c4)ccc32)ccn1 | 13%
23 | CC(=O)c1ccc(Nc2nc(SCC(C)C)nc(-c3ccc(F)cc3)c2C#N)cc1 | 103%
24 | O=C1[C@H]2Cc3c([nH]c4ccccc34)[C@H](c3ccc(Cl)cc3)N2C(=O)CN1C1CCN(Cc2c(Cl)cccc2Cl)CC1 | 62.1%
25 | CN1CCN(Cc2ccc(NC(=O)c3cncc(C#Cc4cnc5ccc(OCC6COC6)nn45)c3)cc2C(F)(F)F)CC1 | -42.8% (active)

Row | SMILES | growth
26 | CCCCCc1ccc(S(=O)(=O)Nc2cccc(-c3csc(NC(=O)CCCCCN4CCN(CCO)CC4)n3)c2)cc1 | 63.4%
27 | O=C(CSc1nnc(-c2cccs2)n1-c1ccccc1)Nc1ccc(F)cc1 | 69.5%
28 | CC1OC(O[C@@H]2[C@H](O)C(CO)OC(O[C@H]3COC(O[C@H]4CC[C@]5(C)[C@H]6CC[C@]78OC[C@@]9(CCC(C)(C)C[C@H]97)[C@H](O)C[C@@]8(C)[C@]6(C)CC[C@H]5C4(C)C)[C@@H](OC4OC(CO)[C@@H](O)[C@@H](O)[C@@H]4O)[C@@H]3O)[C@H]2OC2OC[C@@H](O)[C@@H](O)[C@@H]2O)[C@@H](O)[C@@H](O)[C@H]1O (stereo not given in full) | -61.4% (active)
29 | COc1ccc(C2CC(c3ccc(Nc4nc(NCCO)nc(N5CCOCC5)n4)cc3)=Nc3c(N)nc(N)nc3N2)cc1 (stereo not given) | 90.9%
30 | CN1CCN(c2ccc(/C=N/Nc3nc4ccccc4c(=O)n3-c3ccccc3)cc2)CC1 | 113%
31 | O=C(COc1ccc(/C=C2\SC(=O)NC2=O)cc1)Nc1ccc(C(=O)/C=C/c2cc3ccccc3nc2Cl)cc1 | 79.6%
32 | N#C/C(=C\c1ccc(-c2ccc(Cl)cc2)o1)C(=O)Nc1ncc(Cc2ccc(Br)cc2)s1 | 50%
33 | Cc1ccc(-c2cc3nc(C(Cl)Cl)nc(-c4ccc(S(=O)(=O)N(C)C)cc4)n3n2)cc1 | 74.9%
34 | N#Cc1nc(-c2ccccc2)oc1S(=O)(=O)N1CCN(CCc2ccccn2)CC1 | 5.71% (active)
35 | O=C(NNc1nc2cc(F)cc(F)c2n2cccc12)c1cccnn1 | 3.63% (active)
36 | CCOc1ccc([C@H]2C(C(=O)c3ccc(Cl)cc3)C3(N[C@@H]2c2ccccc2)C(=O)Nc2ccc(Br)cc23)cc1 (stereo not given in full) | 15.2%
37 | O=C(CSc1cc[n+](CCCCO)c2ccccc12)n1ccc2ccccc21 | 106%
38 | CCOC(=O)c1c(N)c(C#N)cn1-c1cc(OC)c(OC)c(OC)c1 | 96.1%
39 | N#Cc1nc(-c2ccccc2)oc1S(=O)(=O)N1CCCCC1 | 10.5%
40 | COC[C@@]1(C)CC[C@]2(C)CC[C@]3(C)C(=CC[C@@H]4[C@@]5(C)CCCNC(C)(C)[C@@H]5CC[C@]43C)C2C1 (stereo not given in full) | 48.3%
41 | Cc1[nH]c(C(=O)Nc2ccc(C(N)=O)cc2N2CCOC(C)C2)c(Cl)c1Cl (stereo not given) | 98.1%
42 | N#C/C(=C\c1ccc(-c2ccc(Cl)cc2Cl)o1)c1ccc(F)cc1 | 95.9%
43 | CN1CCN(c2ccc(Nc3nc(NCCCNS(=O)(=O)c4cccc5ccccc45)c4sccc4n3)cc2)CC1 | -45.2% (active)
44 | CC(C)(C)c1ccc(C(=O)Nc2sc3c(c2C(N)=O)CC/C(=N\O)C3)cc1 | 4.37% (active)
45 | O=C1C(c2ccccc2)=C(N2CCc3ccccc32)OC1(Cl)Cl | -14.6% (active)
46 | CC(C)Sc1nc(-c2ccccc2)c(C#N)c(N2CCOCC2)n1 | 105%
47 | Fc1ccc(-c2cc3nc(C(Cl)Cl)nc(-c4ccc(Cl)cc4)n3n2)cc1 | -4.23% (active)
48 | Cc1cn(-c2cc(NC(=O)c3cncc(C#Cc4cnc5ccc(O[C@@H]6CCOC6)nn45)c3)cc(C(F)(F)F)c2)cn1 | -32.6% (active)
49 | CCOC(=O)c1csc(NC(=O)CSc2nc3sc4c(c3c(=O)n2-c2ccc(Cl)cc2)CCCC4)n1 | 92.1%
50 | Cn1c2nc3ccccc3c-2cc2ccccc21 | 41.6%
